Reference: publication PMC7862700, “An all-to-all approach to the identification of sequence-specific readers for epigenetic DNA modifications on cytosine”

Legend:
Assay in all cases: DAPPL (digital affinity profiling via proximity ligation, sequencing); 10 mM Tris-HCl pH 7.5, 50 mM NaCl, 1 mM DTT, 4% glycerol, room temperature, 30 min; GST-TFs on glutathione beads, 16-mer random dsDNA library, 0.1% formaldehyde crosslink after washing; high values mean tight binding
Conditions in all cases: protein: recombinant; tags: N-terminal GST; dsDNA, one strand shown
FLI1 = molecular target: T1, FLI1 (Homo sapiens, UniProt Q01543 1-452)
T1 sequence: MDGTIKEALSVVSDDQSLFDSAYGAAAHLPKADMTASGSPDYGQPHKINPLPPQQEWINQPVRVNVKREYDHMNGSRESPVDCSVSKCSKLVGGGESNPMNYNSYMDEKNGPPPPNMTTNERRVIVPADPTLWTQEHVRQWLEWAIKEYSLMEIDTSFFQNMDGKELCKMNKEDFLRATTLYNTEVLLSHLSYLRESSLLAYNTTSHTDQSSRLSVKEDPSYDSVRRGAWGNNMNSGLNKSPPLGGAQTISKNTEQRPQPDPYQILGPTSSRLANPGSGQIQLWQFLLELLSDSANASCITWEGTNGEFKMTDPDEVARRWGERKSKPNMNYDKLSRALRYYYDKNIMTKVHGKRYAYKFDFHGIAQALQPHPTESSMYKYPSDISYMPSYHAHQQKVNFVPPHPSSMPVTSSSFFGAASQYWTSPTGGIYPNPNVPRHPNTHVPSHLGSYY
How it was run: (§1)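 Pools were built from human transcription factors expressed in yeast as GST fusions, captured on glutathione beads and DNA-barcoded, along with a tag-only sample. Incubation with 200 nmole of a 16-mer random double-stranded DNA library lasted 30 min at room temperature in Tris/NaCl/DTT/glycerol buffer, and was followed by washing, 0.1% formaldehyde crosslinking, proximity ligation, PCR amplification and Illumina NextSeq500 sequencing. Binding signal is the quotient of each hexamer's read frequency for a factor and its frequency for the tag-only sample.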

ELK1 = molecular target: T2, ELK1 (Homo sapiens, UniProt P19419 1-428)
T2 sequence: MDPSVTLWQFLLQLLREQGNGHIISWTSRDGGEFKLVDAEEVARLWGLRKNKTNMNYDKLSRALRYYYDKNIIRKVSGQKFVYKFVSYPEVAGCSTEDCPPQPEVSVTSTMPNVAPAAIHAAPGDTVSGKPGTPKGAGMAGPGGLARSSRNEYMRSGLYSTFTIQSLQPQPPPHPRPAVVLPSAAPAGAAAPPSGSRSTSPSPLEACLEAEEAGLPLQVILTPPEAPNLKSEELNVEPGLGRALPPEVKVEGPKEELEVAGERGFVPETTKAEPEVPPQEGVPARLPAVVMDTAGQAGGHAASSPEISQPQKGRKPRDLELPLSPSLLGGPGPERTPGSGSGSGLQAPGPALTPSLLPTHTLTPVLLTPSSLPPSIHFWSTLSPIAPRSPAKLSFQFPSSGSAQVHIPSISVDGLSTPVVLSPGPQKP
How it was run: as §1

GABPA = molecular target: T3, GABPA (Homo sapiens, UniProt Q06546 1-454)
T3 sequence: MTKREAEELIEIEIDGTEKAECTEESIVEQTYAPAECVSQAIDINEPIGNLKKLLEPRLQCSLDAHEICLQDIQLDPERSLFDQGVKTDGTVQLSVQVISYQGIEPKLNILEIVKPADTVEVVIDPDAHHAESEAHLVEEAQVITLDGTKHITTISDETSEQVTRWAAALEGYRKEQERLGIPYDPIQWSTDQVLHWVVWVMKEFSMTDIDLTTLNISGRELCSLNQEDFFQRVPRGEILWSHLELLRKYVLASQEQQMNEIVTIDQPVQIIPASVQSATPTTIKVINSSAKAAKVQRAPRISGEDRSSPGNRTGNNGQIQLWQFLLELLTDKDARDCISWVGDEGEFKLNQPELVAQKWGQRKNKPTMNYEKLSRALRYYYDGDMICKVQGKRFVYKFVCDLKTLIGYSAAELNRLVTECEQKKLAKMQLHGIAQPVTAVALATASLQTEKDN
How it was run: as §1

ERG = molecular target: T4, ERG (Homo sapiens, UniProt P11308 1-479)
T4 sequence: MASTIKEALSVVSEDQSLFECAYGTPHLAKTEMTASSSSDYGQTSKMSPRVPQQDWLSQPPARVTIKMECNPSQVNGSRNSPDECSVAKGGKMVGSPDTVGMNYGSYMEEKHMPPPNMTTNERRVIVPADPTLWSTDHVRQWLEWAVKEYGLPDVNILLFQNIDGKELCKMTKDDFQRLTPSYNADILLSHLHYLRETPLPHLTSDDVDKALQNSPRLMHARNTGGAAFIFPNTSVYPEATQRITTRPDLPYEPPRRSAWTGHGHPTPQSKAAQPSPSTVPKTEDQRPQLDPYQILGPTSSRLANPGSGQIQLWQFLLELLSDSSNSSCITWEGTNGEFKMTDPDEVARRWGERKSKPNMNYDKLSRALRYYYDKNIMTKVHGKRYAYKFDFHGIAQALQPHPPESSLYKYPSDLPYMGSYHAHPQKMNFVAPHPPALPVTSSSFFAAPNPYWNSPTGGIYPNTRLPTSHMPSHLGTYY
How it was run: as §1

ELF1 = ELF1 (Homo sapiens, UniProt P32519 1-619)
How it was run: as §1

EHF = molecular target: T5, EHF (Homo sapiens, UniProt Q9NZC4 1-300)
T5 sequence: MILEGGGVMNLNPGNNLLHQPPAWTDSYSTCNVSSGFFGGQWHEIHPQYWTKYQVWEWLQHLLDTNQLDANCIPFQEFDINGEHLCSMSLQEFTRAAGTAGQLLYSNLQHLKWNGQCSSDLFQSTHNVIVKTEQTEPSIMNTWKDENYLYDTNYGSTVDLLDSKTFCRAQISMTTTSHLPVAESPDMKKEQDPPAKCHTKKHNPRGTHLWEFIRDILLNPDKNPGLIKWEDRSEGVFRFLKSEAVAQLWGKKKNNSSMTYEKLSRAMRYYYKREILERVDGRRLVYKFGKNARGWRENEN
How it was run: as §1

SPI1 = SPI1 (Homo sapiens, UniProt P17947 1-270)
How it was run: as §1

SPIB = SPIB (Homo sapiens, UniProt Q01892 1-262)
How it was run: as §1

ELK3 = molecular target: T6, ELK3 (Homo sapiens, UniProt P41970 1-407)
T6 sequence: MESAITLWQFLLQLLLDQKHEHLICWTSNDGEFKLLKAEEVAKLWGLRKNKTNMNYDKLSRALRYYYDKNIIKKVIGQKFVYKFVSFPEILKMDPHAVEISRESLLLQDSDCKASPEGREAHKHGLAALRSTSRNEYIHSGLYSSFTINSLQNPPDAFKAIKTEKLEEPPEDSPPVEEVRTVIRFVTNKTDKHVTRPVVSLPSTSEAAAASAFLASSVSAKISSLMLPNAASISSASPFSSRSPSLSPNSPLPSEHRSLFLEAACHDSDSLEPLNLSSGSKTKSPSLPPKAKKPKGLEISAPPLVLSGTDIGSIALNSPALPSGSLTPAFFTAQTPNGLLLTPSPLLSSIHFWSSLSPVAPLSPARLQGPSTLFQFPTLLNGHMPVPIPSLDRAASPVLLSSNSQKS
How it was run: as §1

ETV5 = ETV5 (Homo sapiens, UniProt P41161 1-510)
How it was run: as §1

Chain of ELF1 (P32519 whole entry): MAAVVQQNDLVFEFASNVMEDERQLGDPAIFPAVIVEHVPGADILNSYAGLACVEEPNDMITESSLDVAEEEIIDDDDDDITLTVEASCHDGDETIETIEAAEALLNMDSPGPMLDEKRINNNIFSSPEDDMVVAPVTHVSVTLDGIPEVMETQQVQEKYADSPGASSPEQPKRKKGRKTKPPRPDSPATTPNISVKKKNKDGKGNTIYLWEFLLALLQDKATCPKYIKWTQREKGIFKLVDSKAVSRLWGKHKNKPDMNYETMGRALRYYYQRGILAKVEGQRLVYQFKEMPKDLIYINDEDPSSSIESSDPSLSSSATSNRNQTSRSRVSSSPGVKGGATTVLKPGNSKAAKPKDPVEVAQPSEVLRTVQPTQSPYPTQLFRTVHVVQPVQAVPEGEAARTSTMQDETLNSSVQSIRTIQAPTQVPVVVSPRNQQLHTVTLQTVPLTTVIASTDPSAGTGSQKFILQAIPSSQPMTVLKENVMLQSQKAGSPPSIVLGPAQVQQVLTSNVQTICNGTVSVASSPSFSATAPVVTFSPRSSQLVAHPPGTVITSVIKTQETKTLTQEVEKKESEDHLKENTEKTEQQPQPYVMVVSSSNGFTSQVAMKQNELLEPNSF
Chain of SPIB (Q01892 whole entry): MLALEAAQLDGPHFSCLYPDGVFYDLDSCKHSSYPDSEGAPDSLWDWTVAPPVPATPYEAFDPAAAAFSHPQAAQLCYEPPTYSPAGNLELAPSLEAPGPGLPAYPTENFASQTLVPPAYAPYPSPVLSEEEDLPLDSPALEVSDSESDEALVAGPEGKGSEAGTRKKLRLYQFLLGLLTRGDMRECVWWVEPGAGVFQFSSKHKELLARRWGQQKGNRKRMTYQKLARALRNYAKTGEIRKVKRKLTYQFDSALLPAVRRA
Chain of ETV5 (P41161 whole entry): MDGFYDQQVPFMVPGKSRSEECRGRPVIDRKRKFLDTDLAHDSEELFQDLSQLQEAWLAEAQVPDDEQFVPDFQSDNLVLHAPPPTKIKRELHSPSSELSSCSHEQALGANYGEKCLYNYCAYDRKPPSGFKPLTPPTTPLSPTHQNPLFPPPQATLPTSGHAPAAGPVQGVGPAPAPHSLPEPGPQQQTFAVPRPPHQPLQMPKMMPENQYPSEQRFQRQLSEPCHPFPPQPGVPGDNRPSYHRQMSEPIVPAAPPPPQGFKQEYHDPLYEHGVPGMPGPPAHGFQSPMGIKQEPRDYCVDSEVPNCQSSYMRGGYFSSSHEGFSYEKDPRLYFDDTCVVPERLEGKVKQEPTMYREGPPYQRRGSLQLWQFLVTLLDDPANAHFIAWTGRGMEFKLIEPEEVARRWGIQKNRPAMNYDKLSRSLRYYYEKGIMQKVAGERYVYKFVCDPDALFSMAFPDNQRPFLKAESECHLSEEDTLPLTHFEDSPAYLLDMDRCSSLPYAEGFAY

Sequence: CGTCGC
- binding signal (FLI1): 1.31 fold enrichment (6-mer frequency, TF over GST control)
- binding signal (ELK1): 1.2 fold enrichment (6-mer frequency, TF over GST control)
- binding signal (GABPA): 1.24 fold enrichment (6-mer frequency, TF over GST control)
- binding signal (ERG): 1.19 fold enrichment (6-mer frequency, TF over GST control)
- binding signal (ELF1): 1.21 fold enrichment (6-mer frequency, TF over GST control)
- binding signal (EHF): 1.14 fold enrichment (6-mer frequency, TF over GST control)
- binding signal (SPI1): 1.21 fold enrichment (6-mer frequency, TF over GST control)
- binding signal (SPIB): 1.25 fold enrichment (6-mer frequency, TF over GST control)
- binding signal (ELK3): 1.09 fold enrichment (6-mer frequency, TF over GST control)
- binding signal (ETV5): 1.12 fold enrichment (6-mer frequency, TF over GST control)
